According to PubChem BioAssay AID1159580 (chemical genetic matrix, 2015):
Out of some 5,500 compounds screened, about 2,000 (36%) were called active. Inconclusive results (about 18%) are left out. This is one part of the list. Values without a mark were called inactive. No stated cut-off is given here; in the data, active means normalized growth mostly below about 0.91 (no sharp cut-off); inconclusive means no clear call, values can overlap the other calls; inactive means mostly above about 0.92.

Assay: chemical genetic growth profiling, strain panel (AID 1159580);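 further: tested at 20 µM; growth read once vehicle control cultures reached saturation at 30 °C; 1 = growth at the plate median or of vehicle wells; lower values mean less growth of the strain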
Settings: growth OD

In the case of `COc1c2ccoc2cc2oc(C)cc(=O)c12`, the normalized growth (S. cerevisiae deletion strains, locus YKL009W, strain mrt4, active compounds read low) is reported as 0.965, the normalized growth (S. cerevisiae deletion strains, locus YKL068W, active compounds read low) is reported as 0.982 and the normalized growth (S. cerevisiae deletion strains, locus YKL085W, strain MDH1 (second series), active compounds read low) is reported as 0.974. It also gave a normalized growth (S. cerevisiae deletion strains, locus YKL085W, strain MDH1, active compounds read low) of 0.974, a normalized growth (S. cerevisiae deletion strains, locus YKL160W, strain elf1, active compounds read low) of 0.993 and a normalized growth (S. cerevisiae deletion strains, locus YKL190W, strain CNB1, active compounds read low) of 0.978. For the same compound, the normalized growth (S. cerevisiae deletion strains, locus YKR001C, strain vps1, active compounds read low) was 0.961, the normalized growth (S. cerevisiae deletion strains, locus YKR026C, strain gcn3, active compounds read low) was 0.982 and the normalized growth (S. cerevisiae deletion strains, locus YKR091W, strain srl3, active compounds read low) was 0.998. For the same compound, the normalized growth (S. cerevisiae deletion strains, locus YLL001W, strain dnm1, active compounds read low) was 0.998, the normalized growth (S. cerevisiae deletion strains, locus YLL026W, active compounds read low) was 0.992 and the normalized growth (S. cerevisiae deletion strains, locus YLL041C, strain sdh2, active compounds read low) was 1.01. For the same compound, the normalized growth (S. cerevisiae deletion strains, locus YLR027C, strain aat2, active compounds read low) was 0.997, the normalized growth (S. cerevisiae deletion strains, locus YLR039C, strain RIC1, active compounds read low) was 0.968 and the normalized growth (S. cerevisiae deletion strains, locus YLR058C, strain SHM2, active compounds read low) was 0.936. It also gave a normalized growth (S. cerevisiae deletion strains, locus YLR102C, strain apc9, active compounds read low) of 0.992, a normalized growth (S. cerevisiae deletion strains, locus YLR113W, strain HOG1, active compounds read low) of 1.1 and a normalized growth (S. cerevisiae deletion strains, locus YLR221C, strain rsa3, active compounds read low) of 0.987. For the same compound, the normalized growth (S. cerevisiae deletion strains, locus YLR258W, strain gsy2, active compounds read low) was 0.987, the normalized growth (S. cerevisiae deletion strains, locus YLR262C, strain YPT6 (second series), active compounds read low) was 1.03 and the normalized growth (S. cerevisiae deletion strains, locus YLR262C, strain YPT6, active compounds read low) was 0.92. The normalized growth (S. cerevisiae deletion strains, locus YLR268W, strain sec22, active compounds read low) was 1.02, the normalized growth (S. cerevisiae deletion strains, locus YLR320W, strain mms22, active compounds read low) was 0.993 and the normalized growth (S. cerevisiae deletion strains, locus YLR330W, strain CHS5, active compounds read low) was 0.986. It also gave a normalized growth (S. cerevisiae deletion strains, locus YLR342W, strain FKS1 (second series), active compounds read low) of 1.01, a normalized growth (S. cerevisiae deletion strains, locus YLR342W, strain FKS1, active compounds read low) of 0.984 and a normalized growth (S. cerevisiae deletion strains, locus YLR357W, strain rsc2, active compounds read low) of 0.98. It also gave a normalized growth (S. cerevisiae deletion strains, locus YLR370C, strain arc18, active compounds read low) of 0.992, a normalized growth (S. cerevisiae deletion strains, locus YLR371W, strain rom2, active compounds read low) of 0.986 and a normalized growth (S. cerevisiae deletion strains, locus YLR384C, strain iki3, active compounds read low) of 1. For the same compound, the normalized growth (S. cerevisiae deletion strains, locus YLR418C, strain cdc73, active compounds read low) was 0.835 (active), the normalized growth (S. cerevisiae deletion strains, locus YML016C, strain PPZ1, active compounds read low) was 0.977 and the normalized growth (S. cerevisiae deletion strains, locus YML032C, strain rad52, active compounds read low) was 0.912. It also gave a normalized growth (S. cerevisiae deletion strains, locus YML120C, strain ndi1, active compounds read low) of 1.02, a normalized growth (S. cerevisiae deletion strains, locus YML124C, strain tub3, active compounds read low) of 0.99 and a normalized growth (S. cerevisiae deletion strains, locus YMR058W, strain fet3, active compounds read low) of 1. The normalized growth (S. cerevisiae deletion strains, locus YMR078C, strain ctf18, active compounds read low) was 0.977, the normalized growth (S. cerevisiae deletion strains, locus YMR125W, strain sto1, active compounds read low) was 0.997 and the normalized growth (S. cerevisiae deletion strains, locus YMR129W, active compounds read low) was 0.999. It also gave a normalized growth (S. cerevisiae deletion strains, locus YMR205C, strain PFK2, active compounds read low) of 1.01, a normalized growth (S. cerevisiae deletion strains, locus YMR223W, strain ubp8, active compounds read low) of 0.956 and a normalized growth (S. cerevisiae deletion strains, locus YMR231W, strain pep5, active compounds read low) of 1.01. For the same compound, the normalized growth (S. cerevisiae deletion strains, locus YMR307W, strain GAS1, active compounds read low) was 0.961, the normalized growth (S. cerevisiae deletion strains, locus YNL067W, strain RPL9B, active compounds read low) was 0.96 and the normalized growth (S. cerevisiae deletion strains, locus YNL071W, strain lat1, active compounds read low) was 0.993. The normalized growth (S. cerevisiae deletion strains, locus YNL128W, strain TEP1, active compounds read low) was 0.943, the normalized growth (S. cerevisiae deletion strains, locus YNL153C, strain GIM3, active compounds read low) was 0.93 and the normalized growth (S. cerevisiae deletion strains, locus YNL183C, strain NPR1, active compounds read low) was 0.983. For the same compound, the normalized growth (S. cerevisiae deletion strains, locus YNL209W, strain ssb2, active compounds read low) was 0.983, the normalized growth (S. cerevisiae deletion strains, locus YNL233W, strain BNI4, active compounds read low) was 0.924 and the normalized growth (S. cerevisiae deletion strains, locus YNL248C, strain rpa49, active compounds read low) was 1. It also gave a normalized growth (S. cerevisiae deletion strains, locus YNL250W, strain rad50, active compounds read low) of 0.987, a normalized growth (S. cerevisiae deletion strains, locus YNL271C, strain bni1, active compounds read low) of 0.986 and a normalized growth (S. cerevisiae deletion strains, locus YNL298W, strain CLA4, active compounds read low) of 0.975. The normalized growth (S. cerevisiae deletion strains, locus YNL307C, strain MCK1, active compounds read low) was 0.991, the normalized growth (S. cerevisiae deletion strains, locus YNL322C, strain KRE1 (second series), active compounds read low) was 0.984 and the normalized growth (S. cerevisiae deletion strains, locus YNL322C, strain KRE1, active compounds read low) was 0.976. For the same compound, the normalized growth (S. cerevisiae deletion strains, locus YNR049C, strain mso1, active compounds read low) was 0.993, the normalized growth (S. cerevisiae deletion strains, locus YNR052C, strain pop2, active compounds read low) was 0.977 and the normalized growth (S. cerevisiae deletion strains, locus YOL006C, strain TOP1, active compounds read low) was 0.946. For the same compound, the normalized growth (S. cerevisiae deletion strains, locus YOL012C, strain htz1) was 1.83, the normalized growth (S. cerevisiae deletion strains, locus YOL147C, strain pex11, active compounds read low) was 0.984 and the normalized growth (S. cerevisiae deletion strains, locus YOR001W, strain rrp6, active compounds read low) was 0.982. The normalized growth (S. cerevisiae deletion strains, locus YOR061W, strain CKA2, active compounds read low) was 0.959, the normalized growth (S. cerevisiae deletion strains, locus YOR069W, strain VPS5, active compounds read low) was 0.993 and the normalized growth (S. cerevisiae deletion strains, locus YOR070C, strain gyp1, active compounds read low) was 0.984. The normalized growth (S. cerevisiae deletion strains, locus YOR080W, strain dia2, active compounds read low) was 1.02, the normalized growth (S. cerevisiae deletion strains, locus YOR083W, strain WHI5, active compounds read low) was 0.994 and the normalized growth (S. cerevisiae deletion strains, locus YOR106W, strain vam3, active compounds read low) was 0.994. It also gave a normalized growth (S. cerevisiae deletion strains, locus YOR136W, strain idh2, active compounds read low) of 0.996, a normalized growth (S. cerevisiae deletion strains, locus YOR144C, strain elg1, active compounds read low) of 0.989 and a normalized growth (S. cerevisiae deletion strains, locus YOR184W, strain ser1, active compounds read low) of 0.967. For the same compound, the normalized growth (S. cerevisiae deletion strains, locus YOR231W, strain MKK1, active compounds read low) was 1.07, the normalized growth (S. cerevisiae deletion strains, locus YOR265W, strain rbl2, active compounds read low) was 1 and the normalized growth (S. cerevisiae deletion strains, locus YOR270C, strain vph1, active compounds read low) was 0.997. It also gave a normalized growth (S. cerevisiae deletion strains, locus YOR290C, strain snf2, active compounds read low) of 0.974, a normalized growth (S. cerevisiae deletion strains, locus YOR316C, strain cot1, active compounds read low) of 0.995 and a normalized growth (S. cerevisiae deletion strains, locus YPL051W, strain arl3, active compounds read low) of 0.979. For the same compound, the normalized growth (S. cerevisiae deletion strains, locus YPL078C, strain atp4, active compounds read low) was 0.992, the normalized growth (S. cerevisiae deletion strains, locus YPL106C, strain sse1, active compounds read low) was 0.95 and the normalized growth (S. cerevisiae deletion strains, locus YPL240C, strain hsp82, active compounds read low) was 0.99. The normalized growth (S. cerevisiae deletion strains, locus YPL241C, strain CIN2, active compounds read low) was 0.976, the normalized growth (S. cerevisiae deletion strains, locus YPL256C, strain CLN2, active compounds read low) was 1.05 and the normalized growth (S. cerevisiae deletion strains, locus YPR119W, strain clb2, active compounds read low) was 0.986. It also gave a normalized growth (S. cerevisiae deletion strains, locus YPR141C, strain kar3, active compounds read low) of 0.984, a normalized growth (S. cerevisiae deletion strains, locus YPR163C, strain tif3, active compounds read low) of 0.978 and a normalized growth (S. cerevisiae deletion strains, locus YPR167C, strain met16, active compounds read low) of 0.991. For the same compound, the normalized growth (S. cerevisiae deletion strains, strain wtn01, active compounds read low) was 1.03 and the normalized growth (S. cerevisiae strains, strain wild type, active compounds read low) was 0.965.
